Lassa entry inh: Lassa virus entry inhibition. Lassa virus pseudotype entry inhibition, cell reporter. Potency, µM (top dose mostly 37.9 µM), for the others: at the highest dose activity change, negative = inhibition, usual class: inhibitors. 1.2% of 300,000 active. AID 540256; calls by dose curve; tested in HEK293 cells; note: potency is the fitted concentration of half-maximal effect; nearly all actives have a fitted effect of over 50% in size
Marburg entry inh: inhibitors of Marburg virus binding or cell entry; Potency, µM (doses to about 37.8 µM), without a hit: top-dose activity change, negative = inhibition, actives largely listed as inhibitors; 1.8% of 300,000 active; AID 540276; Marburg virus pseudotyped entry inhibition, cell reporter; calls by dose curve; tested in HEK293 cells; note: potency is the fitted concentration of half-maximal effect
HCMV inh: human cytomegalovirus inhibition. HFF cells, HCMV-luciferase reporter, 72 h; stronger effect = lower value. AID 1259415. activity change, negative = inhibition, % at 57.5 µM. 4.5% of 410,000 active; in the data active = activity change below about -60%; inconclusive = no clear call, values can overlap the other calls; inactive = above about -39%
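Screen run at 2 compound doses on HFFs infected with reporter HCMV, MOI 1 PFU/cell. Luciferase activity from cell lysates at 72 h post infection gave inhibition relative to buffer-only and Salinomycin wells.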
FMDV antiviral: blocks foot and mouth disease virus | FMDV antiviral cell-based qHTS | Potency, µM (titrated, usually from 57.9 µM), without a hit: at the top dose activity change, negative = inhibition, most hits filed as inhibitors | 1.2% of 410,000 active; calls by dose curve; tested in HEK293T cells; note: read-out not given here; potency is the fitted concentration of half-maximal effect; nearly all actives have a fitted effect of over 45% in size
The depositor's hits bear a star; ? = inconclusive; . = not tested or not shown; ! = a repeat was not active; [ ] = dose if it differs, or a comment. Rows were chosen to be rich in hits. Some 6.2% of all compounds tested hit in one or more screens of this group. % is set by controls: 0 for no effect and ±100 for the full control effect.

SMILES	Lassa entry inh	Marburg entry inh	HCMV inh	FMDV antiviral
CCCCN(CCCC)c1nc(-c2ccncc2)nc2ccccc12	.	.	-70*	28µM*
C=CCOC(=O)C(C(C)=O)[C@@H](NC(=O)OC)c1ccco1 (stereo partly specified)	.	19%[14.2 µM]	.	.
C[C@H]1CNC(=O)c2c(C(=O)NC3CCN(C(=O)OC(C)(C)C)CC3)ncn21	.	.	-4	-6%
Cc1nn(-c2ccc(F)cc2)c(C)c1CNC(=O)c1ccc(-n2cc(NC(=O)c3ccoc3)cn2)cc1	.	.	.	-10%
CC1CCN(C(=O)c2ncn3c2C(=O)NC[C@H]3C)CC1	.	.	-11	.
COc1cccc(N2C(N)=NC(N)=NC2(C)C)c1	?	-26%	-67*	-17%
CC(=O)N1CCSc2ccc(S(=O)(=O)NCCc3cccc(C)c3)cc21	-29%[46.1 µM]	?	?	12%
COC(=O)/C(=N\OCc1ccc(C#N)cc1)c1c(C)nn(C)c1C	16%	2%[46.1 µM]	-100*	8%
CN(C)c1ccc(C=C2C(=O)NC(=S)NC2=O)cc1[N+](=O)[O-]	12%	27%	21	40µM*
CSc1nc(NCCOCCO)c2sc3nc(-c4ccco4)c4c(c3c2n1)CCC4	?	?	-1	40µM*
CC(=O)c1cccc(NC(=O)c2sc3nc4n(c(=O)c3c2C)CCCC4)c1	-5%[46.1 µM]	?	-3	20%
CC(=O)Nc1ccc(S(=O)(=O)Nc2nc3ccc(C)cc3s2)cc1	9%	5%	43	108%
Cc1cccc(-n2cnc3cc(C(=O)NCc4ccccc4Cl)ccc32)c1	?	.	-29	15%
COC(C(=O)Nc1ccc(S(=O)(=O)Nc2ccc(F)cc2)cc1)c1ccccc1 (stereo unspecified)	?	7.9µM*	-62*	6%
CCOC(=O)C1CCCN(Cc2cn3c(-c4ccc(Br)cc4)nnc3s2)C1 (stereo unspecified)	?	.	14	-20%
O=C(CN(Cc1ccco1)Cc1ccco1)Nc1cc(S(=O)(=O)N2CCCCC2)ccc1Cl	.	.	-83*	?
Cc1ccc(S(=O)(=O)NCCSc2nnnn2-c2ccc(Cl)c(C(=O)O)c2)cc1	15%[46.1 µM]	?	10	10%
Nc1c(S(=O)(=O)O)cc(Nc2ccc(Nc3nc(Cl)nc(Nc4ccc(S(=O)(=O)O)cc4)n3)c(S(=O)(=O)O)c2)c2c1C(=O)c1ccccc1C2=O	?	14µM*	.	.
CN(C)c1ccc(/C=N/NC(=O)C2CC2c2ccccc2)cc1 (stereo unspecified)	.	.	32	12%
O=C(/C=C/c1ccc(O)cc1)c1ccc(O)cc1O	?	10µM*!	29	?
O=C(CSc1nc(=O)[nH]c2c1CCCC2)NCc1ccccc1	12%[46.1 µM]	.	2	-25%
CC(C)(C)N(NC(=O)Nc1ccc(Cl)c(Cl)c1)C(=O)c1ccccc1	?	?	-80*	?
Cc1ccc(/C=C2\SC(=S)N(CCC(=O)N3CCCCC3)C2=O)cc1	10%	-4%[46.1 µM]	6	5%
Cc1ccc(NC(=O)CSc2cn(CC(=O)N3CCCC3)c3ccccc23)cc1Cl	1%[46.1 µM]	.	-37	-22%
Cc1c(C(=O)N/N=C/c2ccc(Cl)cc2)[nH]c2ccc(Cl)cc12	.	.	-89*	59%
SMILES	Lassa entry inh	Marburg entry inh	HCMV inh	FMDV antiviral
CCN(CC)CCN1C(=O)C(=O)/C(=C(/O)c2c(C)[nH]c(C(=O)OC)c2C)[C@@H]1c1cccc(OC)c1	.	24%	.	.
Oc1ccccc1-n1c(-c2ccccc2)ccc1-c1ccccc1	.	.	-76*	?
Cn1c(=O)[nH]c(=O)c2c1nc1n(CCO)c(-c3ccccc3)cn21	18%[46.1 µM]	.	2	-14%
CCOC(=O)N1CCN(c2cc(N3CCOCC3)c(F)cc2[N+](=O)[O-])CC1	7.9µM*	-7%	6	0%
Cc1ccc(CN2CCc3nnc(C(C)NC(=O)c4cc(F)ccc4F)n3CC2)o1 (stereo unspecified)	.	.	.	-6%
N#C/C(=C\c1c(N2CCCCC2)nc2ccccn2c1=O)C(=O)NC1CCS(=O)(=O)C1 (stereo unspecified)	9%	3%	7	-9%
COc1ccccc1NS(=O)(=O)c1cccc(NS(=O)(=O)c2cc(C(=O)O)ccc2OC)c1	14%	-11%	-102*	-5%
CCCCN(C)CCCNC(=O)c1cc(-c2ccc(Br)s2)nc2ccccc12	?	13%[46.1 µM]	-68*	-9%
O=C(Nc1ccc2cn[nH]c2c1)c1c(Cl)cccc1Cl	15%	10%	-94*	-9%
COc1ccccc1NC(=O)Cn1nnc(C(=O)NCc2ccc3c(c2)OCO3)c1N	-3%[46.1 µM]	15%[46.1 µM]	-69*!	-15%
Nc1cc2c(cc1Cl)-c1ccc([N+](=O)[O-])cc1C2=NO	1%	?	?	-6%
Cc1cc(Cl)c2oc(C(=O)N3CCN(c4ccncc4)CC3)c(C)c2c1	?	3.5µM*	-40	-15%
O=NNc1nc2ccccc2n1Cc1ccccc1	.	.	-80*	-12%
CCOC(=O)c1ccc(NC(=O)C(CC)Sc2nnc3c4ccccc4n(C)c3n2)cc1 (stereo unspecified)	4%[46.1 µM]	?	71	-14%
COc1cnc(-c2ccccn2)nc1Sc1ccc(C)cc1	?	6.3µM*	-81*	-3%
Fc1ccc(C2=NC(c3cccc(C(F)(F)F)c3)=Nc3ccccc3N2)cc1	?	?	-7	-9%
COc1ccc(CCNC(=O)c2ccc3c(c2)N(Cc2cccc(Cl)c2)C(=O)c2ccccc2S3=O)cc1OC (stereo unspecified)	?	.	?	-20%
O=C(CNC(=O)C12CC3CC(CC(C3)C1)C2)N1CCN(S(=O)(=O)c2cccs2)CC1	-22%	-23%	?	0%
O=C(NC(c1ccc(Cl)cc1)c1ccsc1)C1CCN(CCOc2ccc(Cl)cc2)CC1 (stereo unspecified)	.	.	32	-24%
Cc1ccc(C)c(CN2C(=O)c3ccccc3Sc3ccc(C(=O)N4CCC5(CC4)OCCO5)cc32)c1	?	.	-72*	-9%
COC(=O)C1=C(C)NC(=O)/C1=C\c1cc(C)n(-c2ccccc2)c1C	?	7.9µM*	-6	15%
O=C(O)c1ccc(N/N=C/c2ccc3c(c2)OCO3)cc1	?	?	-73*	25µM*
Cc1ccc(CNc2nc(CN3CCSCC3)nc3ccccc23)o1	.	.	.	39%
COc1ccc(O)c(/C=N/NC(=S)Nc2cccc(S(=O)(=O)N(C)C)c2)c1	4.6µM*	3.7µM*	27	0%
CCS(=O)(=O)c1ncc(Cl)c(C(=O)N2CCN(c3cccc(Cl)c3)CC2)n1	?	5.6µM*	-101*	14µM*
COc1ccc(NC(=O)c2cc(CC(C)C)nc3ccccc23)cc1	.	.	-77*	15%
C[C@H](CO)N1C[C@H](C)[C@@H](CN(C)C(=O)Nc2ccc(C(C)(C)C)cc2)OCc2cn(nn2)CCCC1=O	.	.	9	.
COc1cccc(N2CCN(S(=O)(=O)c3cc(-c4cc(C)no4)ccc3C)CC2)c1	14%[46.1 µM]	.	5	?
Cc1ccc(CNc2nc3ccccc3s2)s1	6.3µM*	?	54	-30%
